The record followed here is PubChem BioAssay (Tox21).

Each structure is given as a SMILES string. A number with no mark means an inactive call. Records with an inconclusive call do not appear. The source made the active and inactive calls. Unless noted, calls follow the shape of the dose curve; as a rule, active = well fitted curve in the direction sought with a large enough effect in the repeat runs; inconclusive = weak or mixed curves; inactive = no such curve, though single readings can be large; an effect the other way counts as inactive or inconclusive.

Assay [1] in a line: qHTS assay to identify small molecule agonists of the constitutive androstane receptor (CAR) signaling pathway - cell viability counter screen (AID 1224836). Also: nearly all actives have a fitted effect of over 45% in size. The procedure, abridged: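 HepG2 cells stably carrying hCAR and a CYP2B6-2.2kb reporter; 15-concentration compounds plus PK11195 (final 0.75 uM), 23 hr at 37 C/5% CO2. Viability read by CellTiter-Fluor fluorescence.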
Assay [2] can be described thus: qHTS assay to identify small molecule antagonists of the constitutive androstane receptor (CAR) signaling pathway - cell viability counter screen (AID 1224837). Also: nearly all actives have a fitted effect of over 45% in size. The procedure, abridged: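 HepG2 cells stably carrying hCAR and CYP2B6-2.2kb reporter, stimulated with 50 nM CITCO and compounds at 15 concentrations for 23 h at 37 C. Viability measured by CellTiter-Fluor fluorescence.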
In general terms: qHTS replaces the single test concentration by a dilution series.

In assay [3] the target is Nuclear receptor subfamily 1 group I member 3 (Homo sapiens) (UniProt Q14994). In words: qHTS assay to identify small molecule antagonists of the constitutive androstane receptor (CAR) signaling pathway (AID 1224838). Also: nearly all actives have a fitted effect of over 40% in size. The method in brief:
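HepG2 cells stably carrying hCAR and a CYP2B6-2.2kb luciferase reporter, seeded 4 hrs before compound (15 concentrations). Stimulated with 50 nM CITCO for 24 hr at 37 C. ONE-Glo luminescence read after 30 min at room temperature.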

The target is the same in assay [4]. The experiment in a line: qHTS assay to identify small molecule agonists of the constitutive androstane receptor (CAR) signaling pathway (AID 1224839). Also: nearly all actives have a fitted effect of over 15% in size. Also: potency is read from the fitted curve at half-maximal effect. The method in brief: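 HepG2 cells stably co-transfected with hCAR and a CYP2B6-2.2kb luciferase reporter; compounds at 15 concentrations with 0.75 uM PK11195 present. After 24 hr at 37 C, luciferase read by ONE-Glo luminescence.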

A short description of assay [5]: qHTS assay to identify small molecule antagonists of the estrogen related receptor signaling pathway with the pleiotropic PPARgamma coactivator (PGC) from Tox21 10K library - cell viability counter screen (AID 1224840; active = well fitted cell-killing curve with a large enough effect in the repeat runs, not every such curve was filed as active; also: nearly all actives have a fitted effect of over 40% in size). The method in brief:
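PGC/ERR cells (2,000/well) plated 6 h, then compound-treated for 17.5 h at 37 C. Viability measured by CellTiter-Fluor fluorescence after 30 min at 37 C, multiplexed with the pathway assay.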

For assay [6], the target named is Thyrotropin receptor (Homo sapiens) (UniProt P16473). The experiment in a line: qHTS assay to identify small molecule agonists of the thyroid stimulating hormone receptor (TSHR) signaling pathway (AID 1224843; calls by dose curve; also: nearly all actives have a fitted effect of over 45% in size; also: potency is read from the fitted curve at half-maximal effect). The method in brief:
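TSHR-expressing HEK293 cells (800 per well) were exposed to compounds for 30 min at room temperature. cAMP was then detected by HTRF competition with cAMP-d2 and anti-cAMP cryptate, read after 1 h at room temperature. Fifteen concentrations, triplicate.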

A short description of assay [7]: qHTS assay to identify small molecule agonists of the hypoxia (HIF-1) signaling pathway - cell viability counter screen (AID 1224844; calls by dose curve; also: nearly all actives have a fitted effect of over 50% in size; also: potency is read from the fitted curve at half-maximal effect). The method in brief: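 HRE-bla ME-180 cells, 2,000/well in 0.5% dialyzed FBS medium, treated 17 h at 37C with compounds. Viability read in the same wells as the bla reporter, by CellTiter-Glo luminescence after 30 min at room temperature.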

The nature of assay [8]: qHTS assay to identify small molecule agonists of H2AX (AID 1224845; active = well fitted activation curve with a large enough effect in the signal ratio in the repeat runs, not every such curve was filed as active; the % refers to the signal ratio). The method in brief:
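Wild-type CHO-K1 cells plated overnight, then exposed 3 hr at 37C to compounds at 15 concentrations (0.76% DMSO). Lysed, then HTRF anti-pH2AX(S139)-cryptate/anti-H2AX-d2 detection after 24 hr at room temperature; emissions 665 and 620 nm.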

Assay [9] can be described thus: qHTS assay to identify small molecule agonists of the hypoxia (HIF-1) signaling pathway (AID 1224846; active = well fitted activation curve with a large enough effect in the signal ratio in the repeat runs, not every such curve was filed as active; the % refers to the signal ratio). The procedure, abridged: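 HRE-bla ME-180 beta-lactamase reporter cells in medium with 0.5% dialyzed FBS, pre-incubated 5 h then exposed to compounds 17 h at 37C, 5% CO2; reporter induction read with CCF4-AM FRET substrate.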
Assay [10] in a line: qHTS assay to identify small molecule agonists of H2AX - cell viability counter screen (AID 1224847; calls by dose curve; also: nearly all actives have a fitted effect of over 30% in size; also: potency is read from the fitted curve at half-maximal effect). The method in brief:
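CHO-K1 cells plated overnight at 37C, then exposed 3 h at 37C to compounds at 15 concentrations (0.76% DMSO final). Viability by CellTiter-Glo luminescence after 30 min at room temperature.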

Assay [11] in a line: qHTS RealTime-Glo MT Cell Viability Assay in HepG2 cells - 24 hour (AID 1224867). Also: nearly all actives have a fitted effect of over 50% in size. The method in brief: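 Cells + NanoLuc/prosubstrate dispensed (600 cells/well) → 5 h at 37 C/5% CO2 → compounds in DMSO transferred → 40 h incubation at 37 C, luminescence read at 0, 8, 16, 24, 32, 40 h.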
A short description of assay [12]: A CellTox Green Cytotoxicity Assay to monitor cytotoxicity in HEK293 cells - 0 hour (AID 1224869). Also: nearly all actives have a fitted effect of over 50% in size. The method in brief: (§1)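 HEK293 cells, 600/well, were preincubated 5 hours and then exposed to compounds at 37 C for up to 40 hours. A cell-impermeant cyanine dye staining dead-cell DNA was read by fluorescence at 0, 8, 16, 24, 32 and 40 h time points.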
Assay [13] in a line: qHTS RealTime-Glo MT Cell Viability Assay in HepG2 cells - 40 hour (AID 1224870). Also: nearly all actives have a fitted effect of over 50% in size. The method in brief: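 HepG2 cells mixed with RealTime-Glo MT reagents (NanoLuc plus cell-permeant prosubstrate) were seeded at 600 cells/well, incubated 5 h at 37 C/5% CO2, then pinned with compounds in DMSO; nonlytic luminescence tracked viability during 40 h treatment.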
Assay [14] is described as follows: A CellTox Green Cytotoxicity Assay to monitor cytotoxicity in HEK293 cells - 40 hour (AID 1224871). Also: nearly all actives have a fitted effect of over 45% in size. The method in brief:
as §1

Assay [15] can be described thus: qHTS assay to identify small molecule antagonists of the estrogen related receptor signaling pathway with the pleiotropic PPARgamma coactivator (PGC) from Tox21 10K library (AID 1224841; call rule not given here; also: potency is read from the fitted curve at half-maximal effect). The method in brief:
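PGC/ERR cell line, 2,000 cells/well, pre-incubated 6 hours at 37 C, then exposed to compounds for 18 hours at 37 C; luciferase read with One-Glo luminescence after 30 min at room temperature.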

A short description of assay [16]: qHTS assay to identify small molecule agonists of the estrogen related receptor signaling pathway with the pleiotropic PPARgamma coactivator (PGC) from Tox21 10K library (AID 1224842). Also: nearly all actives have a fitted effect of over 15% in size. Also: potency is read from the fitted curve at half-maximal effect. The procedure, abridged:
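PGC/ERR reporter cells (NTP line) were seeded 2,000 per well, rested 6 h at 37 C/5% CO2, then pin-dosed with compounds in DMSO for 18 h at 37 C; luciferase read by One-Glo luminescence after 30 min at room temperature.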

Assay [17] in a line: qHTS assay to identify small molecule antagonists of the estrogen related receptor (ERR) signaling pathway from Tox21 library (AID 1224848). Also: nearly all actives have a fitted effect of over 50% in size. Also: potency is read from the fitted curve at half-maximal effect. The procedure, abridged: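 Cells: ERR line, 2,000/well; 6 h preincubation 37 C/5% CO2. Cpd in DMSO via pin tool; 18 h, 37 C. ONE-Glo, 30 min RT, luminescence.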
The nature of assay [18]: qHTS assay to identify small molecule agonists of the estrogen related receptor (ERR) signaling pathway from Tox21 library (AID 1224849; calls by dose curve; also: nearly all actives have a fitted effect of over 15% in size). Conditions: ERR reporter cell line, ONE-Glo luciferase, 18 h; at 92.4 µM (top of the series) unless noted. The procedure, abridged: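 ERR reporter cells (NTP line) pre-incubated 6 hours at 37 C, then exposed to compounds for 18 hours at 37 C. ONE-Glo luciferase luminescence was read after 30 minutes at room temperature.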

A short description of assay [19]: qHTS RealTime-Glo MT Cell Viability Assay in HEK293 cells - 32 hour (AID 1224868). The procedure, abridged:
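Tox21 10K qHTS, HEK293, 600 cells/well, RealTime-Glo reagent co-dispensed with cells; 5 h preincubation, compound by pintool, 37 C, luminescence at 0–40 h.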

In assay [20] the target is Luciferin 4-monooxygenase (Photinus pyralis) (UniProt P08659). The experiment in a line: qHTS assay to identify small molecule inhibitors of firefly luciferase (AID 1224835). Also: nearly all actives have a fitted effect of over 25% in size. The procedure, abridged: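 Quantitative HTS format; KM concentrations of both substrates. Purified P. pyralis FLuc activity quantified from luminescence images.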
% is scaled to controls: 0 for no effect and ±100 for the full control effect.

Chain of Thyrotropin receptor (Homo sapiens) (P16473 whole entry, looked up): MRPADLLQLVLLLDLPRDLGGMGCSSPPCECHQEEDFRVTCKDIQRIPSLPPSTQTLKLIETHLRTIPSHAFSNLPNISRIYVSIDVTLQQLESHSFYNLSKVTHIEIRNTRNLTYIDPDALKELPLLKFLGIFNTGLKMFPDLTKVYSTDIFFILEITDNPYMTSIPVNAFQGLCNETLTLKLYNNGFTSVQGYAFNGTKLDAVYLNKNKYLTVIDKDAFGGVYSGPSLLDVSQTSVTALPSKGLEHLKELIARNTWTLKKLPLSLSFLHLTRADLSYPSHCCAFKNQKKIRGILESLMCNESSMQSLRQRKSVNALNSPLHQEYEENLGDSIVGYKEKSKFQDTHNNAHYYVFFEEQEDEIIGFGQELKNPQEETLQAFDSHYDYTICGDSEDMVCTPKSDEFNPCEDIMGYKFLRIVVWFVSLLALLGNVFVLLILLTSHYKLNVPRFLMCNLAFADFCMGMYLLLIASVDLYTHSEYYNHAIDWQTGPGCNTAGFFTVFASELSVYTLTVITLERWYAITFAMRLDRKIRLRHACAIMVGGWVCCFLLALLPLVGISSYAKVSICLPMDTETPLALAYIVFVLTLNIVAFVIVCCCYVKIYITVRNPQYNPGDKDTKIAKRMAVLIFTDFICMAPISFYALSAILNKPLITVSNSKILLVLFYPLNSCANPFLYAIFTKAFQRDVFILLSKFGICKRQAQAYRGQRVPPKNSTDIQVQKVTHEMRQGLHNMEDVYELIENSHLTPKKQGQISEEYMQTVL
Chain of Nuclear receptor subfamily 1 group I member 3 (Homo sapiens) (Q14994 whole entry, looked up): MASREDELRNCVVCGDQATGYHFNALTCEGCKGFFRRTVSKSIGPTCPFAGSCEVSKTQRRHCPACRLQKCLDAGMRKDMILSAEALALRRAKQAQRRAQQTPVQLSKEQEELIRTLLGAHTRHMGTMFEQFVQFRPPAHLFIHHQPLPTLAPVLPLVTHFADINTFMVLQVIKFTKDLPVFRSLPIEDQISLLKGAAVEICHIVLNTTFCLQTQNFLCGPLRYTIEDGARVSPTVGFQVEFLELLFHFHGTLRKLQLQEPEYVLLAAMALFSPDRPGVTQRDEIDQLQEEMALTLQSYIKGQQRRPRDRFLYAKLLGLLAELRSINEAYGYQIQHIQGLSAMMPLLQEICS
Chain of Luciferin 4-monooxygenase (Photinus pyralis) (P08659 whole entry, looked up): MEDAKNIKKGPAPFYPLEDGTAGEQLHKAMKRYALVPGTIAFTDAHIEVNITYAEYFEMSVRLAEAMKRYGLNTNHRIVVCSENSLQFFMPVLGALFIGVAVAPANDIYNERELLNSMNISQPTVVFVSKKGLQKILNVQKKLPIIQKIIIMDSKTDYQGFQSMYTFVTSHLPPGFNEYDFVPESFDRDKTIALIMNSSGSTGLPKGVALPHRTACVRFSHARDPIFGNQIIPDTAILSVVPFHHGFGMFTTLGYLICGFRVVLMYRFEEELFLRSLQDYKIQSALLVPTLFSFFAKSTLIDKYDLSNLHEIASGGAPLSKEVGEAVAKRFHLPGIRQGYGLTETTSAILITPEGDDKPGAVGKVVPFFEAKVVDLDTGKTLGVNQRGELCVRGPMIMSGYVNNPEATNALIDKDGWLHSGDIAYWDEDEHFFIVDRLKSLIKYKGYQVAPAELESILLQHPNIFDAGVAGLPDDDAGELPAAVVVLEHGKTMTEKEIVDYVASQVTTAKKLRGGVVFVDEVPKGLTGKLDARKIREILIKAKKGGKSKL

In the case of `CCCS(=O)c1ccc2nc(NC(=O)OC)[nH]c2c1` (centres undefined), the Potency result in assay [1], in assay [2], in assay [3], in assay [4], in [5] and in assay [6] was “inactive” throughout. The Potency entry in assay [7], in assay [8], in assay [10], in [11], in assay [12] and in [13] was “inactive” throughout. Besides, the Potency entry in assay [14] was “inactive”. Besides, the compound was classed as inactive in [9].
In the case of `C=O`, the Potency entry in [1], in [2], in assay [3], in [4], in [5] and in assay [15] was “inactive” each time. The Potency result in [16], in assay [6], in assay [7], in [8], in assay [17] and in [11] was “inactive” throughout. In addition, the Potency result in assay [12], in assay [13] and in assay [14] was “inactive” throughout. In assay [9], the call was inactive. In addition, the activity change, positive = activation in [18] was 0.267%.
Consider `O=C(CC(=O)C(F)(F)F)c1ccccc1`, for which the Potency result in assay [1], in assay [2], in assay [3], in [15], in [8] and in assay [10] was “inactive” in each case. In addition, the Potency result in [17], in assay [11], in [19], in [12], in assay [13] and in [14] was “inactive” each time. Further, the Potency in assay [4] was 55.3 µM (active); in assay [16], 6.2 µM (active); in assay [6], 17.5 µM (active). In addition, in assay [18], the activity change, positive = activation is -6.03%.
With `O=C(O)C(=O)Cc1c[nH]c2ccccc12`, the Potency result in assay [1], in assay [2], in [3], in [5], in [6] and in assay [7] was “inactive” each time. Also, the Potency result in assay [8], in [10], in assay [11], in assay [19], in assay [12] and in [13] was “inactive” each time. The Potency entry in [14] is “inactive”. The Potency in [4] was 30.6 µM (active). Also, the compound was classed as inactive in assay [9].
Consider `COC(=O)c1ccc(OC)cc1`, for which the Potency entry in [1], in assay [2], in assay [3], in [4], in assay [5] and in assay [15] was “inactive” in each case. The Potency result in assay [16], in assay [6], in [7], in [8], in assay [10] and in assay [17] was “inactive” throughout. The Potency result in assay [11], in assay [12], in [13] and in [14] was “inactive” in each case. The call in assay [9] was inactive. In addition, the activity change, positive = activation in assay [18] was 5.85%.
For the compound `CC(C)C1=CC2=CC[C@@H]3[C@](C)(CCC[C@@]3(C)C(=O)O)[C@H]2CC1`, the Potency result in assay [1], in assay [2], in assay [3], in assay [4], in assay [5] and in assay [16] was “inactive” throughout. The Potency entry in [10], in [11], in [19], in [12], in [13] and in assay [14] was “inactive” each time. For the same compound, in assay [7], the Potency was 43.6 µM (active). Further, in [18], the activity change, positive = activation is -16.7%.
Turning to `CC(=O)Oc1cc(C(C)C)c(OCCN(C)C)cc1C`, the Potency result in assay [20], in assay [2], in [3], in assay [5], in assay [6] and in assay [7] was “inactive” throughout. Besides, the Potency entry in assay [8], in assay [10], in assay [11], in assay [13] and in assay [14] was “inactive” throughout.
Regarding `CCOc1ccccc1N`, the Potency result in assay [20], in assay [5], in [16], in assay [6], in assay [7] and in assay [8] was “inactive” each time. Also, the Potency result in [11], in assay [12] and in [13] was “inactive” each time. Moreover, the results for the Potency in assay [15], in assay [10] and in assay [17] were 15.2 µM (active), 44.7 µM (active) and 12.1 µM (active), respectively. Besides, the call in assay [9] was inactive. Besides, the activity change, positive = activation in assay [18] was -59%.
